Experimental data taken from PubChem BioAssay (EPA / NIEHS).
Active and inactive are the calls of the source. Rule for the calls: active = hit-call score of the fitted dose curve at least 0.9, where 1 is the maximum; inactive = score below 0.9.

Test system: not listed separately
Assay: ATG_Oct_MLP_CIS: Attagene CIS-FACTORIAL HepG2 Assay for human Octamer-Binding Transcription Factor (Oct) (AID 2282993)
Conditions: HepG2 Attagene cis-factorial Oct reporter, mRNA; actives raise or lower the signal
In short: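 HepG2 cells transiently transfected with cis-element-driven reporter transcription units (endogenous TF activity); 24 h compound exposure. Reporter mRNA quantified by RT-PCR, 6-FAM labelling, HpaI digestion and capillary electrophoresis; bidirectional fit versus DMSO baseline.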
With `CC1=C(C(=O)Nc2ccccc2)SCCO1` the outcome was “inactive”.
With `COP(=S)(OC)Oc1nc(Cl)c(Cl)cc1Cl` the outcome was “inactive”.
With `CCOc1cc(Oc2ccc(C(F)(F)F)cc2Cl)ccc1[N+](=O)[O-]` the AC50 was 13.7 µM (active).
With `Cc1ccc(-c2c(Cl)nc(C#N)n2S(=O)(=O)N(C)C)cc1` the AC50 was 11.9 µM (active).
In the case of `CC(Oc1ccc(Cl)cc1Cl)C(=O)O` (centres undefined), the outcome is reported as “inactive”.
With `Fc1ccc(Oc2ccnc3cc(Cl)cc(Cl)c23)cc1` the outcome was “inactive”.

Biological target: Cellular tumor antigen p53 (Homo sapiens) (UniProt P04637)
Sequence (P04637 whole entry, looked up): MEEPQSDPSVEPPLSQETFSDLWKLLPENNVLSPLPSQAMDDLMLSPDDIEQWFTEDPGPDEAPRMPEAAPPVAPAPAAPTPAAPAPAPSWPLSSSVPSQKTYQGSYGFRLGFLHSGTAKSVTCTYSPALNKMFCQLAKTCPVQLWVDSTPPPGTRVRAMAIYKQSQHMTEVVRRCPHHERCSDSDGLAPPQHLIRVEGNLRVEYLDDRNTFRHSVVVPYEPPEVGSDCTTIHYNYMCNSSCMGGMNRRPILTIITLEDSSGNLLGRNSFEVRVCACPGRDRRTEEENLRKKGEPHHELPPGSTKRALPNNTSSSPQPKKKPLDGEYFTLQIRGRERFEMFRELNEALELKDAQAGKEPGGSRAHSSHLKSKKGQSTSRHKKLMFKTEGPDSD
Assay: ATG_p53_CIS: Attagene CIS-FACTORIAL HepG2 Assay for human p53 Transcription Factor (AID 2282994)
Conditions: HepG2 p53 cis-element reporter, Attagene mRNA; actives raise or lower the signal
In short: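 HepG2, transient MRTU transfection (cis promoter elements, endogenous TFs); 24 h dosing; RNA isolation, RT-PCR, 6-FAM primer extension, HpaI digest, CE fluorescence; bidirectional fit vs DMSO.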
For `CCOC(=O)CC(SP(=S)(OC)OC)C(=O)OCC` (centres undefined), the outcome was “inactive”.
With `C=CCC1=C(C)[C@@H](OC(=O)[C@@H]2[C@@H](C=C(C)C)C2(C)C)CC1=O` the outcome was “inactive”.
For `CCNc1nc(Cl)nc(NCC)n1`, the outcome was “inactive”.
With `CCCCNC(=O)n1c(NC(=O)OC)nc2ccccc21` the outcome was “inactive”.
In the case of `CCOC(=O)C(Cl)Cc1cc(-n2nc(C)n(C(F)F)c2=O)c(F)cc1Cl` (centres undefined), the outcome is reported as “inactive”.
In the case of `COc1nc(C)nc(NC(=O)NS(=O)(=O)c2ccccc2Cl)n1`, the outcome is reported as “inactive”.
In the case of `CN(C)C(=S)SSC(=S)N(C)C`, the outcome is reported as “inactive”.
For `Cc1ccc(-c2c(Cl)nc(C#N)n2S(=O)(=O)N(C)C)cc1`, the outcome was “inactive”.
